Source: PubChem BioAssay
Calls of active or inactive are those of the source.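 Rule for the calls, unless noted: active = inhibition above 20% together with a positive visual image hit; inconclusive = visual image hit but inhibition not above 20%; inactive = no visual image hit.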

Columns and labels:
[1] = inhibitors of TNFa-induced NFkB p65 translocation, primary screen, imaging, HUVEC, MLSMR starter and 10KST1 sets (AID 438); details: HUVEC TNFa-induced p65 nuclear translocation; cell count: measured here: nuclei count (cytotoxicity indicator), at 2.08 µM; inhibition: at 2 µM, stronger effect = higher value, 0% TNFa-plus-vehicle, 100% no-TNFa wells;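 note: compound added about 3h40 before a 20 min TNFalpha stimulation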;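 for inhibition: signal is the nuclear over cytoplasmic p65 intensity ratio per well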
[2] = reduction of polyQ htt aggregates in cells – imaging, exon1htt(103Q)mCFP cells, high-content imaging, primary screen (AID 483;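 active = visual image review flags a hit and inhibition of aggregation exceeds 20%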;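 note: compound exposure lasted 3 days before fixation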;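 for nuclei count: percent of the per-plate median nuclei count of sample wells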); details: exon1htt(103Q)mCFP cell line, aggregate imaging, at 2 µM; inhibition of aggregation: stronger effect = higher value; nuclei count: measured here: cell count, toxicity
[3] = endothelial E-selectin expression blockers – imaging, HUVEC, immunofluorescence, MLSMR starter and 10KST1 sets, primary screen (AID 487;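 active = visually confirmed hit in the image check and inhibition above 20%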;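 for inhibition: signal is fraction of cell area covered by stained E-selectin grains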;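 for nuclei count: 100% = median nuclei count of all wells on the same plate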); details: HUVEC TNFalpha-induced E-selectin immunofluorescence imaging, at 2 µM; inhibition: stronger effect = higher value; nuclei count: measured here: cell number, toxicity
[4] = target: Voltage-gated potassium channel subunit beta-2 (Rattus norvegicus) (UniProt P62483); assay: inhibitors of rat Kvbeta2 reductase activity – biochemical, NADPH fluorescence, primary screen (AID 622;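 active = fluorescence slope higher than the sample average by over 3 SD, cut at about -0.22 in these data, passing the limit was not always enough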;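 note: slope of raw intensity against log time taken from 70 to 1610 s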); details: recombinant KvBeta, 4-cyanobenzaldehyde reduction, at 10 µM, stronger effect = higher value
[5] = target: Voltage-gated potassium channel subunit beta-2 (Rattus norvegicus) (UniProt P62483); assay: enhancers of rat Kvbeta2 NADPH turnover – biochemical, NADPH fluorescence, primary screen (AID 623;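 active = NADPH fluorescence slope more negative than the mean of all samples by about 3 SD, 99.7% confidence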;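 note: fluorescence intensity change per second fitted from 20 to 320 s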); details: Recombinant KvBeta, NADPH fluorescence decrease slope, 10 min; at 10 µM; stronger effect = lower value
[6] = target: Alpha-2C adrenergic receptor (Homo sapiens) (UniProt P18825); assay: compounds altering alpha2C-coupled GIRK flux – cell-based, HEK293 alpha2C/GIRK1/2, thallium flux, primary screen (AID 624;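 active = fluorescence slope after compound addition differing from the mean of all screened samples at 99.7% confidence, in either direction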;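 note: slope of fluorescence ratio to pre-addition baseline per second over 15 to 24 s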); details: thallium flux BTC fluorescence, at 10 µM, actives lie on both sides
[7] = blockers of RIG-like receptor reporter activation – cell-based, Sendai virus stimulus, luciferase, 10K MLSCN set, TLR/RLR signaling modifier project, primary screen (AID 602276;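 active = inhibition at or above 50% at 10 µM; inactive = inhibition below 50%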;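 note: firefly luciferase from ISG56 promoter only with Renilla not read in this screen; 0% = Sendai virus plus DMSO and 100% = medium plus DMSO without virus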); details: HEK293 RL24 IRF3 luciferase reporter, at 10 µM, stronger effect = higher value
[8] = TLR3 IRF3 reporter activation blockers – cell-based, poly I:C stimulus, luciferase, 10K MLSCN set, primary screen (AID 602277;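 active = inhibition of the reporter signal at or above 50%; inactive = inhibition below 50%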); details: HEK293-TLR3 RL24 IRF3 luciferase reporter, at 10 µM, stronger effect = higher value

Sequence of Voltage-gated potassium channel subunit beta-2 (Rattus norvegicus) (P62483 whole entry, looked up): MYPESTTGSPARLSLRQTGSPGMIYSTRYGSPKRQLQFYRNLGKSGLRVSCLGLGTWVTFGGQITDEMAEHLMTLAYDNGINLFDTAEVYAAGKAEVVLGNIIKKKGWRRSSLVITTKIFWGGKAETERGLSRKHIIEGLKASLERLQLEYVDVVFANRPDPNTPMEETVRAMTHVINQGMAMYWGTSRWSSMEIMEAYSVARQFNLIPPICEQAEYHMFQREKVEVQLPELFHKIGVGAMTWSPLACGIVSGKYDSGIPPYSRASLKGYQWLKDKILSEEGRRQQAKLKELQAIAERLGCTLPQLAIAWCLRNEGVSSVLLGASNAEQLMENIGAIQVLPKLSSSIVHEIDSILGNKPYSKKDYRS
Sequence of Alpha-2C adrenergic receptor (Homo sapiens) (P18825 whole entry, looked up): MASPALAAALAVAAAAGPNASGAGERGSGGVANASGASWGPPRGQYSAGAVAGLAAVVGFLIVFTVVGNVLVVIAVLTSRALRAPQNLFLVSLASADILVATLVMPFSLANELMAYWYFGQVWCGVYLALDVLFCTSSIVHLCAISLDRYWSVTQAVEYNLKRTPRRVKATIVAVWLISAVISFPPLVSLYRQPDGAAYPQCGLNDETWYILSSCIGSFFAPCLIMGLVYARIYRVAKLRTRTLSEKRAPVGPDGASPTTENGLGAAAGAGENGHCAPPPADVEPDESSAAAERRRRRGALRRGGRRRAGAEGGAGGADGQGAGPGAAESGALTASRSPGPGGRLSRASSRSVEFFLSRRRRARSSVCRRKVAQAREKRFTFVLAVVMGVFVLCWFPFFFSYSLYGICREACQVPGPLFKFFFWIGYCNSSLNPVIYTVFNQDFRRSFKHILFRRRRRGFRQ

Row | SMILES | cell count [1] | inhibition [1] | inhibition of aggregation [2] | nuclei count [2] | inhibition [3] | nuclei count [3] | fluorescence slope [4] | NADPH fluorescence slope [5] | slope [6] | inhibition [7] | inhibition [8]
1 | COC(=O)c1c(C#N)c(N)nc2c1CCC2 | 474 | -0.6% (inactive) | 18.2% (inactive) | 80.9% | 33.1% (inactive) | 92.6% | -0.00808 (active) | -2e-06 (inactive) | 0.00834 (inactive) | 9.2% (inactive) | 8.56% (inactive)
2 | O=C1CC(N2CCOCC2)C(=O)N1c1ccccc1Cl (stereo unspecified) | 386 | -0.6% (inactive) | 13.9% (inactive) | 96.9% | -25.3% (inactive) | 128% | -0.338 (inactive) | 1.7e-05 (inactive) | 0.00688 (inactive) | 9.93% (inactive) | 18% (inactive)
3 | CCSc1nnc(NC(=O)CSc2nnc(Cc3cccn3C)n2-c2ccc(C)cc2)s1 | 601 | -12.3% (inactive) | -2.6% (inactive) | 112% | 16.8% (inactive) | 75.5% | -0.596 (inactive) | 1.3e-06 (inactive) | 0.00655 (inactive) | 3.74% (inactive) | 10.5% (inactive)
4 | CC(=O)NC(=O)NC1CSCC1OC(C)=O (stereo unspecified) | 590 | 1.2% (inactive) | 23.1% (inactive) | 99% | -110% (inactive) | 132% | -0.445 (inactive) | -1.3e-05 (inactive) | 0.00811 (inactive) | 11% (inactive) | 12% (inactive)
5 | NCc1cccc(-n2cccn2)c1 | 680 | -8.9% (inactive) | 1.2% (inactive) | 96.4% | -25.7% (inactive) | 115% | -0.622 (inactive) | 4.5e-06 (inactive) | 0.00555 (inactive) | -6.32% (inactive) | 6.04% (inactive)
6 | Cn1c(=O)c(=O)n(C)c2cc(S(=O)(=O)N3CCN(c4cccc(C(F)(F)F)c4)CC3)ccc21 | 334 | -2.2% (inactive) | -18.8% (inactive) | 107% | -12.6% (inactive) | 104% | -0.354 (inactive) | 1.2e-05 (inactive) | 0.00616 (inactive) | 1.46% (inactive) | 13.1% (inactive)
7 | CN1CCN(c2oc(COc3ccc(-c4ccccc4)cc3)nc2C#N)CC1 | 3 | 117% (active) | 18.4% (inactive) | 98.4% | -35.9% (inactive) | 111% | -0.425 (inactive) | 1e-05 (inactive) | 0.00577 (inactive) | 8.52% (inactive) | -19.8% (inactive)
8 | O=C(CNCC1CCCO1)Nc1ccccc1-n1cccc1 (stereo unspecified) | 671 | -11.4% (inactive) | 1.7% (inactive) | 90.8% | -127% (inactive) | 127% | -0.291 (inactive) | -4.7e-05 (inactive) | 0.00473 (inactive) | 2.08% (inactive) | 15% (inactive)
9 | CC1CCCN(C(=O)c2cc(F)c(F)cc2Cl)C1 (stereo unspecified) | 888 | -1.3% (inactive) | 39.2% (inactive) | 88.6% | -25.2% (inactive) | 94% | -0.617 (inactive) | -3.8e-05 (inactive) | 0.00409 (inactive) | 2.92% (inactive) | 7.68% (inactive)
10 | CCOc1ccc2[nH]c(=O)c(C(c3nnnn3CC3CCCO3)N3CCc4ccccc4C3)cc2c1 (stereo unspecified) | 702 | 12.9% (inactive) | 3.6% (inactive) | 69% | -1.8% (inactive) | 119% | -0.598 (inactive) | -8.5e-06 (inactive) | 0.00562 (inactive) | 20.7% (inactive) | 31.2% (inactive)
11 | COC1CCCCC1Nc1cccc(SC)c1 (stereo unspecified) | 411 | 0.6% (inactive) | -6.7% (inactive) | 90.9% | -65.5% (inactive) | 120% | -0.414 (inactive) | -2.4e-05 (inactive) | 0.0037 (inactive) | 12.1% (inactive) | 19.8% (inactive)
12 | CCc1c(C)n([O-])c2c([n+]1=O)CCC2 | 369 | 2.8% (inactive) | -1.6% (inactive) | 106% | 3.1% (inactive) | 111% | -0.51 (inactive) | -1.5e-05 (inactive) | 0.00618 (inactive) | -11.4% (inactive) | 7.02% (inactive)
13 | Cc1cc(C)n2cc(CSc3nnnn3C)nc2n1 | 532 | -36.9% (inactive) | 9.5% (inactive) | 106% | 36.6% (inactive) | 65.8% | -0.256 (inactive) | -4.3e-06 (inactive) | 0.00505 (inactive) | 15.1% (inactive) | 19.7% (inactive)
14 | Oc1ccc(N2CCN(C(c3ccncc3)c3nnnn3C3CCCC3)CC2)cc1 (stereo unspecified) | 661 | -18.3% (inactive) | -5.2% (inactive) | 101% | -67.5% (inactive) | 115% | -0.502 (inactive) | -4.4e-05 (inactive) | 0.00598 (inactive) | 17% (inactive) | 26.3% (inactive)
15 | COc1ccc(C2(C(=O)N3CCCC3)CCOCC2)cc1OC | 352 | 5.5% (inactive) | -9.9% (inactive) | 97.5% | 30.4% (inactive) | 111% | -0.341 (inactive) | -1.4e-05 (inactive) | 0.00553 (inactive) | 2.28% (inactive) | 15.1% (inactive)
16 | COc1cccc(CNC(=O)CCS(=O)(=O)c2cccc3nsnc23)c1 | 667 | -6.5% (inactive) | -34.5% (inactive) | 112% | 8.1% (inactive) | 109% | -0.513 (inactive) | -3.9e-05 (inactive) | 0.00504 (inactive) | 13.8% (inactive) | 24.3% (inactive)
17 | COc1ccccc1NC(=O)CSc1nnc(CC(=O)Nc2ccccc2)n1C | 455 | 4.9% (inactive) | -6.2% (inactive) | 89.5% | -44% (inactive) | 103% | -0.442 (inactive) | 3.5e-06 (inactive) | 0.0033 (inactive) | 8.73% (inactive) | 20.7% (inactive)
18 | CN(C)c1ccc(/C(=N\O)c2ccccc2)cc1 | 429 | 1.2% (inactive) | -6.9% (inactive) | 93.6% | 25.3% (inactive) | 103% | -0.465 (inactive) | 1.6e-05 (inactive) | 0.00326 (inactive) | -24.9% (inactive) | -21.7% (inactive)
19 | Cc1c(C)[n+](=O)c2c(n1[O-])CCCCC2 | 545 | -27.9% (inactive) | 10.6% (inactive) | 81.3% | 36.9% (inactive) | 63.9% | -0.491 (inactive) | -4.7e-05 (inactive) | 0.00652 (inactive) | -0.779% (inactive) | 22.1% (inactive)
20 | COc1ccccc1NC(=O)NCCCN1CCN(c2cccc(Cl)c2)CC1 | 628 | -11.6% (inactive) | 13.1% (inactive) | 112% | -47.7% (inactive) | 118% | -0.556 (inactive) | 1e-05 (inactive) | 0.00548 (inactive) | -24.8% (inactive) | -19.5% (inactive)
21 | CCc1nc(C)ccc1OCC(=O)O | 332 | 1% (inactive) | -30% (inactive) | 89.2% | 9.9% (inactive) | 102% | -0.459 (inactive) | -6.3e-05 (inactive) | 0.00578 (inactive) | -11.9% (inactive) | -14.7% (inactive)
22 | CSc1ccc(S(=O)(=O)Nc2cccc(F)c2)cc1 | 342 | 1% (inactive) | -4.6% (inactive) | 82.9% | -34.7% (inactive) | 96.9% | -0.408 (inactive) | -5.1e-05 (inactive) | 0.00352 (inactive) | 15.7% (inactive) | 26.6% (inactive)
23 | O=c1c2cc(N3CCOCC3)ccc2[nH]c(=S)n1CCCN1CCCCC1 | 522 | 6.2% (inactive) | -8.5% (inactive) | 121% | -2.6% (inactive) | 106% | -0.0837 (active) | 8.7e-06 (inactive) | 0.00508 (inactive) | -10.1% (inactive) | 23.3% (inactive)
24 | CN(CCNS(=O)(=O)c1ccc2c(c1)oc(=O)n2C)Cc1ccccc1 | 739 | -6.7% (inactive) | -7.2% (inactive) | 95.2% | -65.3% (inactive) | 119% | -0.604 (inactive) | -4.2e-05 (inactive) | 0.0075 (inactive) | 9.41% (inactive) | 39.8% (inactive)
25 | FC(F)(F)c1cc(-c2ccco2)nc(N2CCOCC2)n1 | 645 | -8.5% (inactive) | -15% (inactive) | 89% | -83.2% (inactive) | 118% | -0.586 (inactive) | -1.4e-05 (inactive) | 0.00435 (inactive) | 16.2% (inactive) | 15.5% (inactive)
26 | COc1ccc(C)cc1NS(=O)(=O)c1ccc(NS(=O)(=O)c2ccc(NC(C)=O)cc2)cc1 | 345 | -7.8% (inactive) | -15.2% (inactive) | 99.4% | -16.4% (inactive) | 119% | -0.514 (inactive) | -6e-05 (inactive) | 0.00545 (inactive) | 19.9% (inactive) | 24.8% (inactive)
